Among all 310,000 compounds or so, about 14,000 (4.5%) showed an effect of 50% or more. The effect is printed as a negative number. The list comes from a sample in which strong results are over-represented; it also holds similar structures and randomly drawn compounds.

This note sets out measurements from article PMC4336329 (PLoS ONE, 2015).
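Also: peak tail current of the secondary pulse compared with the same well before compound.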

The target of this test is human ether-à-go-go-related gene (hERG) potassium channel (human, UniProt Q12809). Kind of test: primary screen, population patch clamp on CHO cells stably expressing hERG; higher = less effect of the substance.
human ether-à-go-go-related gene (hERG) potassium channel, sequence (Q12809 whole entry, looked up): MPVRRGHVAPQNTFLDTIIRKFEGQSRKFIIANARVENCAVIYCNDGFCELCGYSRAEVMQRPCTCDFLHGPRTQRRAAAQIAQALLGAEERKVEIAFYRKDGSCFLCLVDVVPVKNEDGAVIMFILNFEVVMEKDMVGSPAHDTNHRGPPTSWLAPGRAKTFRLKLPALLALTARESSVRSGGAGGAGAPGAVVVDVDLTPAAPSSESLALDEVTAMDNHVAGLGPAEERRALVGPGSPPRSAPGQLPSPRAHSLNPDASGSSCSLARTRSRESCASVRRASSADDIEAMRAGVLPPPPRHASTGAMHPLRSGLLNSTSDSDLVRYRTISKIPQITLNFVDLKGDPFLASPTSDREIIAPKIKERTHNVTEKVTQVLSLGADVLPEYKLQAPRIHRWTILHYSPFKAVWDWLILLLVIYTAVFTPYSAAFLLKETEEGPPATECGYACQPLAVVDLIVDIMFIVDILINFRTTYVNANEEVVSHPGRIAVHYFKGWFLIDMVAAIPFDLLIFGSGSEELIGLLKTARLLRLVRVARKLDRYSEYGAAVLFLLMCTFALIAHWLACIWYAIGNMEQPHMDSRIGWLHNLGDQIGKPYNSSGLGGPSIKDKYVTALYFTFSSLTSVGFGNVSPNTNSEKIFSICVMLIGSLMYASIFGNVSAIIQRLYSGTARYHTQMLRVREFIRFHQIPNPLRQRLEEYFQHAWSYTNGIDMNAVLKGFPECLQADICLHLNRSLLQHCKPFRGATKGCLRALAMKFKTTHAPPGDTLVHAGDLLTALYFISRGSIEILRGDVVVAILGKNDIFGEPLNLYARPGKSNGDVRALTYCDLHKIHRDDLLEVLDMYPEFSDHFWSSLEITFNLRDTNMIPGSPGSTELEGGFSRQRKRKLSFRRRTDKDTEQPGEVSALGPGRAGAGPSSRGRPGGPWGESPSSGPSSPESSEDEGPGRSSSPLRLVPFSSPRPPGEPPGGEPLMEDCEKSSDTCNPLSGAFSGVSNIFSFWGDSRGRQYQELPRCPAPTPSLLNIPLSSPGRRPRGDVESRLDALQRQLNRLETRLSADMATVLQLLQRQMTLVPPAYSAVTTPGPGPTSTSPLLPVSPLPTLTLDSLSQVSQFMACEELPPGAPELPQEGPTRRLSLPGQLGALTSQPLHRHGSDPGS
For the molecule `CCOC(=O)C1CCCN(C(=O)CCn2nnnc2CN2CCOCC2)C1` (stereo not drawn), the “hERG current change (%, negative = inhibition) at 10uM” value is 18.4%. Next, `O=C(NCC(=O)N1CCC(Cc2ccccc2)CC1)c1ccc(Cl)cc1`: -23.3%. Next, `Cc1ccc2nc(SCC(=O)Nc3cccc4ccccc34)nc(=O)n2c1`: -14%; `O=C(COC(=O)CNC(=O)c1cccc([N+](=O)[O-])c1)Nc1cccc(S(=O)(=O)N2CCCCC2)c1`: -30.8%. For the molecule `CCOc1ccc(C(=O)Nc2cc(S(=O)(=O)Nc3ccccc3Cl)ccc2N2CCOCC2)cc1`, the “hERG current change (%, negative = inhibition) at 10uM” value is on record as 6.95%. Next, `COC(=O)c1sccc1NC(=O)CC1NCCNC1=O` (stereo not drawn): 0.0435%; `COc1cccc(N2CCN(C(=O)CCc3nnc4ccc(N5CCCC5)nn34)CC2)c1`: -28.7%; `c1cc(C(c2nnnn2C2CCCCC2)N2CCN3CCCC3C2)ccn1` (stereo not drawn): -1.98%.

With `COc1ccc(N(CC(=O)NCc2ccc(F)cc2)S(=O)(=O)c2c(C)n[nH]c2C)cc1`, the “hERG current change (%, negative = inhibition) at 10uM” value was -26.5%. The result for `O=C(Nc1cccc(Cl)c1)C1CCCCC1` reads -9.14%; that for `O=C(Nc1cccc2ncccc12)c1ccccc1Cl`, 18.6%; that for `c1cnc(N2CCSCC2)nc1`, 0.773%.

In the case of `O=C(Nc1ccc(N2CCN(C(=O)c3ccccc3)CC2)cc1)c1ccc(Br)o1`, the “hERG current change (%, negative = inhibition) at 10uM” value is on record as -75.9%. Next, `CCOC(=O)Cn1c(=N)n(CCOc2ccc(Br)cc2)c2ccccc21.Cl`: -69.5%; `O=C(CNc1cccc(S(=O)(=O)N2CCCCC2)c1)Nc1cccc(F)c1`: -9.9%. Regarding `Cc1ccc(S(=O)(=O)Cn2nnnc2CN2CCN(Cc3ccc4c(c3)OCO4)CC2)cc1`, the “hERG current change (%, negative = inhibition) at 10uM” value is -28.7%. On to `CC(=O)c1cccc(S(=O)(=O)N2CCC(c3nc4ccccc4[nH]3)CC2)c1`, for which the “hERG current change (%, negative = inhibition) at 10uM” value is -56.6%. The result for `CCCC(=O)Nc1ccccc1N1CCN(C(=O)c2ccccc2)CC1` reads -46%; that for `CCN1CCCC1CNC(=O)Cn1cc2c(n1)CCC(C)C2` (stereo not drawn), 5.4%; that for `Nc1ccccc1Cl`, 10.3%.

Regarding `O=C(NCCNC1CCC(c2ccccc2)CC1)c1cccs1` (stereo not drawn), the “hERG current change (%, negative = inhibition) at 10uM” value is -35.2%. As for `CC(C)C[C@@H](N)c1nnc(SCC(=O)c2ccc(Cl)cc2)o1.Cl`, the “hERG current change (%, negative = inhibition) at 10uM” value came out at -37.1%. The result for `COc1ccc(OC)c(NS(=O)(=O)c2ccc(NC(=O)c3ccc(NS(C)(=O)=O)cc3)cc2)c1` reads 14.2%; that for `Cc1ccc(CNC(=O)c2ccc(Cn3nc(C)cc3C)o2)cc1`, -19.1%; that for `CCOC(=O)C1(CCc2ccccc2)CCN(C(=O)c2cccc(C)n2)CC1`, -11.4%. For `CCC(C)NC(=O)CN1C(=O)NC2(CCOc3ccccc32)C1=O` (stereo not drawn), the “hERG current change (%, negative = inhibition) at 10uM” value is on record as -9.56%. For `O=C(C1=C[C@H](c2csc3ccccc23)C[C@H](OCc2ccc(CO)cc2)O1)N1CCCCCCC1`, the “hERG current change (%, negative = inhibition) at 10uM” value was -15.1%.

Regarding `CCCC(C)NC(=O)C1CCN(S(=O)(=O)c2ccccc2)CC1` (stereo not drawn), the “hERG current change (%, negative = inhibition) at 10uM” value amounted to -12%. With `O=C(NCc1ccc2c(c1)OCO2)c1ccc(Br)cc1`, the “hERG current change (%, negative = inhibition) at 10uM” value is -19.8%. Next, `CCOC(=O)C1CCCN(C(=O)c2ccc(Cn3c(=S)[nH]c4cc(C(=O)OC)ccc4c3=O)cc2)C1` (stereo not drawn): 10.6%; `COC(=O)C1=C(CN2CCN(C)CC2)NC(=O)NC1c1cc(C)ccc1C` (stereo not drawn): -41%; `Clc1ccc(CNc2nc(N3CCOCC3)nc(N3CCOCC3)n2)cc1`: -20%.

Regarding `COc1cccc(-c2nnc(SCc3ccc(C#N)cc3)n2Cc2ccco2)c1`, the “hERG current change (%, negative = inhibition) at 10uM” value is -70.3%. As to `CCCCn1c(N)c(N(CCOC)C(=O)CSc2ccccc2C)c(=O)[nH]c1=O`, the “hERG current change (%, negative = inhibition) at 10uM” value is recorded as -26.6%. Regarding `Cc1ccc(NC(=O)CCN2CCC(C(N)=O)CC2)cc1`, the “hERG current change (%, negative = inhibition) at 10uM” value came to 17.3%. As to `Clc1ccc(-n2ncc3c(NCc4ccccn4)ncnc32)cc1`, the “hERG current change (%, negative = inhibition) at 10uM” value worked out at 4.15%. As for `COc1ccc(CNC(=O)CCCn2nc(C)n3c(cc4sccc43)c2=O)cc1`, the “hERG current change (%, negative = inhibition) at 10uM” value is -1.61%. `CCOC(=O)c1c(C)nsc1NC(=O)c1ccco1`: the “hERG current change (%, negative = inhibition) at 10uM” value was -4.79%. The result for `CC1(C)CC(=O)C(C=NCCN2CCN(C(=O)Cc3ccc(Cl)cc3)CC2)=C(O)C1` reads -62%.

As to `CCC(NC(=O)c1ccccc1NC(=O)c1ccco1)C(=O)NNC(=O)c1ccncc1` (stereo not drawn), the “hERG current change (%, negative = inhibition) at 10uM” value is on record as 8.86%. With `COc1ccc(C(C(=O)NC2CCCCC2)N(C(=O)c2snc(C(N)=O)c2N)c2ccccc2OC)cc1` (stereo not drawn), the “hERG current change (%, negative = inhibition) at 10uM” value came to 11.4%.

As for `O=C1NC(=O)/C(=C\c2cn(CC(=O)N3CCOCC3)c3ccccc23)S1`, the “hERG current change (%, negative = inhibition) at 10uM” value is on record as 11.7%.

With `O=C(C1CCCO1)N1CCN(C(=S)NC2CC2)CC1` (stereo not drawn), the “hERG current change (%, negative = inhibition) at 10uM” value was 23%. Next, `O=C(CCCc1ccccc1)c1ccccc1`: 18.5%.

With `Cc1ccc2c(c1)nnn2C1CCN(CC(=O)Nc2ccccc2N2CCOCC2)CC1`, the “hERG current change (%, negative = inhibition) at 10uM” value was -69.8%.

Turning to `Cc1ccccc1S(=O)(=O)Cc1ccc(C(=O)NCCN(Cc2ccccc2)C(C)C)o1`, the “hERG current change (%, negative = inhibition) at 10uM” value is -55.6%.

For `COc1cccc(NC(=S)N(Cc2ccccn2)Cc2ccccc2Cl)c1`, the “hERG current change (%, negative = inhibition) at 10uM” value is 5.73%. Next, `O=C(CSc1nnc(CNC(=O)c2ccccc2F)o1)NC1CCCC1`: 10.7%; `COCCn1c(SCC(=O)N2CCCCC2)nc2c(c1=O)SC(C)C2` (stereo not drawn): 9.29%. `CCC(c1nnnn1Cc1ccc(F)cc1)N(CCCO)Cc1cc2cc3c(cc2[nH]c1=O)OCO3` (stereo not drawn): the “hERG current change (%, negative = inhibition) at 10uM” value is -17.5%. For the molecule `Nc1nonc1-n1nnc(C(=O)N/N=C/c2ccc(Br)cc2)c1CSC1=NCCS1`, the “hERG current change (%, negative = inhibition) at 10uM” value was -3.36%.

Consider `CSc1ccc(CN(C)CC(=O)NCc2ccccc2)cc1`, for which the “hERG current change (%, negative = inhibition) at 10uM” value is -52.5%. Take `O=C(CSc1nc2ccccc2s1)N1CCN(C(=O)c2ccco2)CC1`: the “hERG current change (%, negative = inhibition) at 10uM” value is on record as -41.3%. Consider `Cc1ccc(C(=O)N(Cc2sccc2C)C2CCS(=O)(=O)C2)cc1` (stereo not drawn), for which the “hERG current change (%, negative = inhibition) at 10uM” value is recorded as -28.2%. For the molecule `CCCN(CC1CC1)C(=O)CCc1nnc(C(OC)c2ccccc2)o1` (stereo not drawn), the “hERG current change (%, negative = inhibition) at 10uM” value is on record as -4.58%.

As for `Cc1ccccc1C1c2[nH]c3ccccc3c2CCN1Cc1cccn1-c1ncccn1` (stereo not drawn), the “hERG current change (%, negative = inhibition) at 10uM” value is -46.3%. Turning to `Cc1ccc(C(C)C)c(OCCCN2CCc3ccccc3C2)c1.Cl`, the “hERG current change (%, negative = inhibition) at 10uM” value is on record as -70.1%. The result for `O=C(CSc1nc(=O)n(CCCN2CCOCC2)c2c1CCCC2)Nc1cccc(F)c1` reads -56.2%; that for `COc1c(C)cccc1C(=O)NCc1ccc2c(c1)OCO2`, -2.64%; that for `COc1ccc(CNC(=O)CN(Cc2ccc(C)cc2)C(=O)c2csnn2)cc1`, -36.1%.

Take `CC(NC=O)c1nc2ccccc2n1CCc1ccccc1` (stereo not drawn): the “hERG current change (%, negative = inhibition) at 10uM” value is on record as 5.34%. For `Cc1cc(NC(=O)CN2CCN(S(=O)(=O)c3ccc4ccccc4c3)CC2)no1`, the “hERG current change (%, negative = inhibition) at 10uM” value worked out at -14.7%.

For the molecule `CC1CCC(NC(=O)CCS(=O)(=O)c2ccc3c(c2)oc(=O)n3C)CC1` (stereo not drawn), the “hERG current change (%, negative = inhibition) at 10uM” value is 5.15%. On to `CC1(C)N=C(N)NC(Nc2ccccc2)=N1`, for which the “hERG current change (%, negative = inhibition) at 10uM” value is recorded as 2.96%.

Regarding `Cn1c(NC(=O)C(C)(C)Oc2ccc(Cl)cc2)cc(=O)n(C)c1=O`, the “hERG current change (%, negative = inhibition) at 10uM” value was -15%. `O=c1ccc(Cl)cn1Cc1ccccc1F`: the “hERG current change (%, negative = inhibition) at 10uM” value is listed as 5.34%. For `CC(C)CC(C(=O)NC1CCCC1)N(Cc1ccc2c(c1)OCO2)C(=O)c1snc(C(N)=O)c1N` (stereo not drawn), the “hERG current change (%, negative = inhibition) at 10uM” value was -20.4%.

Consider `COc1ccc(NC(=S)N(CCN2CCCCC2)Cc2ccco2)cc1`, for which the “hERG current change (%, negative = inhibition) at 10uM” value is reported as -57.5%. As for `CCOC(=O)CC12CN3CN(C1)CC(CC(=O)OCC)(C3)C2=O`, the “hERG current change (%, negative = inhibition) at 10uM” value is given as 8.62%. In the case of `Cl.Cn1nnnc1SCCNCc1ccccc1OCc1ccc(F)cc1`, the “hERG current change (%, negative = inhibition) at 10uM” value was -29.6%. Regarding `Cc1ccc(S(=O)(=O)N(Cc2ccc(F)cc2)Cc2ccco2)cc1`, the “hERG current change (%, negative = inhibition) at 10uM” value is recorded as 2.28%.

For the molecule `CCC[N+](CC#Cc1ccccc1)(CCC)CC(=O)OCC`, the “hERG current change (%, negative = inhibition) at 10uM” value is on record as -1.25%. The result for `CCOc1ccccc1NC(=O)COc1cccc(-n2cnnn2)c1` reads -27.2%; that for `Cc1cc(Cl)c(S(=O)(=O)N(C)C)cc1OCC(N)=O`, 10.5%; that for `Cc1ncoc1C(=O)N1CCc2c([nH]c3ccccc23)C1C(C)(C)C` (stereo not drawn), -65.3%. Next, `O=C(OCn1ncc(Br)c(Br)c1=O)c1c(F)cccc1F`: 14.9%; `CCC(=O)N1CCc2cc(Br)cc(S(=O)(=O)NCCN3CCCCC3CC)c21` (stereo not drawn): -20.4%. Next, `CCOc1ccc(S(=O)(=O)N(CC(=O)Nc2cccnc2)c2ccc(F)cc2)cc1`: 2.96%; `C=CCNc1ncnc2ccccc12`: 22.5%; `CCC(C)NC(=O)CSc1c2c(nc3ccccc13)CCCC2` (stereo not drawn): -7.98%. Regarding `CCCCC(C(=O)O)C(C)CC(=O)NNC(=O)c1ccco1` (stereo not drawn), the “hERG current change (%, negative = inhibition) at 10uM” value was 13.2%.

For the molecule `CCOc1ccc(N2C(=O)CC(NCCNc3ccc([N+](=O)[O-])cn3)C2=O)cc1` (stereo not drawn), the “hERG current change (%, negative = inhibition) at 10uM” value was -77.5%. Next, `O=C(CSc1nc2ccccc2c(=O)n1Cc1ccc(C(=O)NC2CC2)cc1)NCc1ccco1`: -51.5%; `O=C(CCNS(=O)(=O)c1ccc2c(c1)CCC(=O)N2)NCc1ccc2c(c1)OCO2`: 0.608%; `Cc1cc(C)c(OCC(=O)NCC2COc3ccccc3O2)c(C)c1` (stereo not drawn): -13.9%. Take `COc1ccc(NC(=O)c2cc3c(s2)CCC(C)C3)cc1S(=O)(=O)N1CCOCC1` (stereo not drawn): the “hERG current change (%, negative = inhibition) at 10uM” value is on record as -19.1%.

Consider `S=C(Nc1ccccc1)N1CCOCC1`, for which the “hERG current change (%, negative = inhibition) at 10uM” value came to 11.5%. In the case of `COc1ccc(C2=NO[C@@H]3C(=O)N(Cc4ccccc4)C(=O)[C@H]23)cc1OC`, the “hERG current change (%, negative = inhibition) at 10uM” value is -1.95%.

In the case of `COc1cc(/C=N/n2cnnc2)ccc1OCc1ccccc1`, the “hERG current change (%, negative = inhibition) at 10uM” value is on record as 6.55%. Next, `O=C(c1cc([N+](=O)[O-])ccc1N1CCN(S(=O)(=O)c2ccc(Cl)c(Cl)c2)CC1)N1CCOCC1`: -52.4%; `Cc1cc(NCCN2CCOCC2)c2ccc3ccccc3c2n1`: -69.5%. Consider `COc1ccccc1CC(=O)N1CCN(c2ccccc2)CC1`, for which the “hERG current change (%, negative = inhibition) at 10uM” value was determined as 9.19%. With `CC1(C)N=C2C(=[N+]1[O-])CCC/C2=N\O`, the “hERG current change (%, negative = inhibition) at 10uM” value is given as 11.6%.
